NOMO-1 viab = STK33 inhibitor candidate reducing NOMO-1 cell viability; inhibition, % (test concentration not listed); hit rate 7.5% among 37,000; NOMO-1 AML viability, CellTiter-Glo luminescence, 72 h; in the data active means inhibition above about 80%
MITF inhib = inhibitors of MITF; TRPM1 promoter luciferase, luminescence, 24 h; inhibition, % (no concentration beside the values); hit rate 0.28% among 37,000; AID 2240; in the data active means inhibition above about 85%;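 further: human melanocyte line stably carrying TRPM1 promoter luciferase reporter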
p53 PUMA act = re-activators of the mutant p53 pathway. activation, % at 9.98 µM. hit rate 1.5% among 28,000. SW480 PUMA-promoter luciferase, p53 mutant reactivation; in the data active means activation above about 52%
STK33 kin inh = human STK33 kinase inhibition; inhibition, % at 12.5 µM; hit rate 0.44% among 27,000; AID 2322; ADP-Glo luminescence, MBP substrate; Q9BYT3; in the data active means inhibition above about 20%
Target sequence (Q9BYT3 whole entry, looked up): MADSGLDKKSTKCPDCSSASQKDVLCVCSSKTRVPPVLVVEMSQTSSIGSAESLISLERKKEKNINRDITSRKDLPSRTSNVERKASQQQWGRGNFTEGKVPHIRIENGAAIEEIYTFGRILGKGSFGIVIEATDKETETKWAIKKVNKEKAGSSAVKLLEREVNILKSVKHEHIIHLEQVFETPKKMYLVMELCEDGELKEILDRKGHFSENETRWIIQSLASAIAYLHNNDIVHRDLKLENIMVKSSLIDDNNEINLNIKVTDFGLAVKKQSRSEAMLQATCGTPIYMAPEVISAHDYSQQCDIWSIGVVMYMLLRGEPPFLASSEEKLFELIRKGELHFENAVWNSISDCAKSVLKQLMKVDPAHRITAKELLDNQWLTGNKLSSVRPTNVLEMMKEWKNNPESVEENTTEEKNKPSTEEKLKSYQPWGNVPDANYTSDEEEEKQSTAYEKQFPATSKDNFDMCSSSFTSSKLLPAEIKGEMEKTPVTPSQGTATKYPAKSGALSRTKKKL
Hits are given with their value; – = inactive; · = not tested or not shown. The entries come from a sample that favours hits as a whole.

SMILES	NOMO-1 viab	MITF inhib	p53 PUMA act	STK33 kin inh
C[C@H]1CN([C@@H](C)CO)C(=O)Cc2cc(NC(=O)Nc3ccc(C(F)(F)F)cc3)ccc2O[C@H]1CN(C)S(=O)(=O)c1cn(C)cn1	125	–	·	–
C[C@H](CO)N1C[C@H](C)[C@H](CN(C)Cc2ccc(Cl)c(Cl)c2)Oc2ccc(NC(=O)Nc3ccc(F)cc3)cc2CC1=O	–	–	·	–
C[C@H](CO)N1C[C@H](C)[C@H](CN(C)CC2CC2)Oc2ccc(NC(=O)Nc3cccc4ccccc34)cc2CC1=O	·	·	–	·
COc1ccc(OC)c(NC(=O)COc2ccc3c(=O)c(-c4ccccc4OC)c(C(F)(F)F)oc3c2)c1	–	–	–	–
Cc1ccc(S(=O)(=O)Nc2ccc3c(c2)C(=O)N([C@H](C)CO)C[C@H](C)[C@H](CN(C)C(=O)Nc2ccc(C(F)(F)F)cc2)O3)cc1	–	–	–	–
C[C@@H]1CN([C@H](C)CO)C(=O)Cc2cc(NC(=O)Nc3ccc(C(F)(F)F)cc3)ccc2O[C@@H]1CN(C)S(C)(=O)=O	86	–	·	–
C=C1C(=O)O[C@@H]2C3O[C@]3(C)CC/C=C(/C)CC[C@@H]12 (some centres not stated)	107	–	·	–
Cc1ccc(Nc2nnc(-c3ccc(C)c(S(=O)(=O)NCC4CCCO4)c3)c3ccccc23)cc1 (configuration not stated)	119	–	·	·
C[C@H](CO)N1C[C@H](C)[C@H](CN(C)Cc2ccc(-c3ccccc3)cc2)Oc2c(NC(=O)C3CC3)cccc2C1=O	–	–	·	·
C[C@H](CO)N1C[C@H](C)[C@H](CN(C)Cc2ccc(C(=O)Nc3ccccc3N)cc2)Oc2c(NC(=O)C3CCCCC3)cccc2C1=O	127	–	·	·
O=C(COc1ccc(C2CCCCC2)cc1)Nc1cccc2ncccc12	–	–	–	–
COc1ccc(Cl)cc1Nc1nc(N)nc(-c2oc3ccccc3c2C)n1	–	–	–	–
O=C(NCc1ccco1)C1CC(c2ccccc2O)=NO1 (configuration not stated)	–	–	–	–
C[C@@H]1CN([C@@H](C)CO)C(=O)c2cc(NC(=O)Nc3ccc(F)cc3)ccc2O[C@@H]1CN(C)C(=O)Nc1ccc(C(F)(F)F)cc1	105	–	·	·
C=CCn1c(C)c2cc(Cl)c(Cl)cc2[n+]1C	–	–	·	·
C[C@H](CO)N1C[C@H](C)[C@H](CN(C)Cc2ccc(C(=O)Nc3ccccc3N)cc2)Oc2ccc(NS(=O)(=O)c3ccc(F)cc3)cc2CC1=O	140	–	·	·
C[C@H]1CN([C@@H](C)CO)C(=O)c2cccc(NC(=O)C3CC3)c2O[C@H]1CN(C)Cc1ccc(C(=O)Nc2ccccc2N)cc1	94	–	·	·
CC(=O)Nc1ccc(NC(=O)c2cccc(C(=O)OC(C)C)n2)cc1	107	–	·	·
COc1ccc(S(=O)(=O)N(C)C[C@@H]2Oc3c(NC(=O)Nc4ccc(C(F)(F)F)cc4)cccc3C(=O)N([C@@H](C)CO)C[C@@H]2C)cc1	93	–	·	·
CC(=O)c1ccc(NC(=O)CSc2nc3ccc(NC(=O)c4ccccc4Cl)cc3s2)cc1	–	–	81	–
C[C@@H]1CN([C@@H](C)CO)C(=O)c2cccc(NC(=O)C3CCCCC3)c2O[C@H]1CN(C)Cc1ccccc1	96	–	·	·
Cc1cc(OCc2nc3ccccc3s2)ccc1NC(=O)Nc1cccc(Cl)c1	107	–	–	–
FC(F)(F)C1CCN(c2ncccc2NC(=S)Nc2ccc(Cl)cc2)CC1	–	–	·	·
COc1ccc2ncc3c(c2c1)-c1cc(Cl)ccc1OC3	·	·	69	·
Cc1ccc(S(=O)(=O)N(Cc2cc3cccc(C)c3[nH]c2=O)c2ccccc2)cc1	116	–	–	–
SMILES	NOMO-1 viab	MITF inhib	p53 PUMA act	STK33 kin inh
Cc1ccc(S(=O)(=O)Nc2ccc3c(c2)C(=O)N([C@H](C)CO)C[C@@H](C)[C@H](CN(C)Cc2ccc(C(F)(F)F)cc2)O3)cc1	–	–	·	–
C[C@H](CO)N1C[C@H](C)[C@@H](CN(C)Cc2ccc(C(=O)Nc3ccccc3N)cc2)Oc2ccc(NS(=O)(=O)c3ccc(F)cc3)cc2C1=O	–	–	·	·
Cc1ccc(S(=O)(=O)N[C@H](Cc2ccccc2)C(=O)CCl)cc1	98	–	–	–
C[C@@H]1CN([C@H](C)CO)C(=O)c2cccc(NC(=O)C3CCCCC3)c2O[C@@H]1CN(C)Cc1ccc(-c2ccccc2)cc1	110	–	·	·
COc1ccc(S(=O)(=O)N(C)C[C@@H]2Oc3c(NC(=O)Nc4ccc(C(F)(F)F)cc4)cccc3C(=O)N([C@H](C)CO)C[C@@H]2C)cc1	114	–	·	·
c1ccc(C(c2ccccc2)N2CCN(CCCc3c[nH]c4ccccc34)CC2)cc1	116	–	·	·
Cc1ccc(S(=O)(=O)N(C)C[C@H]2Oc3c(NC(=O)Nc4ccc(C(F)(F)F)cc4)cccc3C(=O)N([C@@H](C)CO)C[C@H]2C)cc1	119	–	·	·
Cc1ccc(S(=O)(=O)Nc2ccc3c(c2)CC(=O)N([C@@H](C)CO)C[C@H](C)[C@@H](CN(C)Cc2ccc(C(=O)Nc4ccccc4N)cc2)O3)cc1	–	–	·	·
C[C@@H]1CN([C@H](C)CO)C(=O)Cc2cc(NC(=O)Nc3ccc(C(F)(F)F)cc3)ccc2O[C@H]1CN(C)CC1CCCCC1	116	–	·	–
C[C@H]1CN([C@@H](C)CO)C(=O)c2cc(NC(=O)C3CCCCC3)ccc2O[C@H]1CN(C)Cc1ccc(C(=O)Nc2ccccc2N)cc1	110	–	·	·
COc1cccc2cc(-c3nnc(SCC(=O)Nc4ccc5ccccc5c4)n3C)oc12	–	–	–	–
O=C(Nc1ccc(OCc2nc3ccccc3s2)cc1)c1ccc(Cl)cc1	–	–	–	–
C[C@H](CO)N1C[C@H](C)[C@H](CN(C)C)Oc2ccc(NC(=O)Nc3ccc(C(F)(F)F)cc3)cc2CC1=O	–	–	·	–
Cc1ccc(S(=O)(=O)N(C)C[C@@H]2Oc3c(NC(=O)Nc4ccc(F)cc4)cccc3C(=O)N([C@H](C)CO)C[C@@H]2C)cc1	82	–	·	·
Cc1ccc(S(=O)(=O)N(CC(N)=O)c2ccc(Br)cc2)cc1	–	–	–	–
C[C@H]1CN([C@@H](C)CO)C(=O)Cc2cc(NC(=O)Nc3ccccc3)ccc2O[C@H]1CN(C)CC1CCCCC1	90	–	·	–
COc1ccc(NC(=O)CSc2nccc(C)n2)cc1	–	–	–	–
COc1cccc2cc(C(=O)C3C(=O)C(=O)N(c4nc(C)c(C)s4)C3c3ccco3)oc12 (configuration not stated)	–	–	–	–
Cc1cccc(NC(=O)c2ccc(OC(C)C(=O)Nc3ccccc3C(F)(F)F)cc2)c1C (configuration not stated)	113	–	–	–
C[C@@H]1CN([C@@H](C)CO)C(=O)c2cccc(NC(=O)Nc3ccc(F)cc3)c2O[C@@H]1CN(C)S(=O)(=O)c1ccc(F)cc1	85	–	·	·
C[C@@H]1CN([C@@H](C)CO)C(=O)c2cccc(NC(=O)C3CCOCC3)c2O[C@@H]1CN(C)Cc1ccc(C(=O)Nc2ccccc2N)cc1	126	–	·	·

Screening data (PubChem)
